Vaccinia Venus: inhibitors of vaccinia virus (Venus reporter); Potency, µM (titrated, usually from 36.5 µM), for inactives: at the highest dose activity change, negative = inhibition, usual class: inhibitors; 330,000 compounds, 0.46% hits; Vaccinia virus Venus reporter expression, fluorescence; calls by dose curve; tested in A549 cells; note: potency is the fitted concentration of half-maximal effect; nearly all actives have a fitted effect of over 30% in size
HCMV inh: human cytomegalovirus inhibition; HFF cells, HCMV-luciferase reporter, 72 h; hits give low values; activity change, negative = inhibition, % at 57.5 µM; 410,000 compounds, 4.5% hits; AID 1259415; in the data active = activity change below about -60%; inconclusive = no clear call, values can overlap the other calls; inactive = above about -39%
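Cell-based, HFFs, 1000 cells/well, 16 h 37C; cpds in DMSO + HCMV-luc, MOI 1 PFU/cell; 72 h 37C; OneGlo luminescence after 5 min RT; norm. to buffer vs Salinomycin 10uM.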
FMDV inh: foot and mouth disease virus antiviral activity; FMDV antiviral cell-based qHTS; Potency, µM (doses to about 57.9 µM), inactives show top-dose activity change, negative = inhibition, usual class: inhibitors; 410,000 compounds, 1.2% hits; AID 1159524; calls by dose curve; tested in HEK293T cells; note: read-out not given here; potency is the fitted concentration of half-maximal effect; nearly all actives have a fitted effect of over 45% in size
HCV inhibitor: blocks hepatitis C virus; 340,000 compounds, 3.4% hits; Potency, µM (highest dose often 41.8 µM), inactives show top-dose activity change, negative = inhibition, usual class: inhibitors; Huh7.5.1 HCVcc-Cre infection, luciferase reporter, 44 h; active = well fitted inhibition curve with a large enough effect; inconclusive = small, poorly fitted or top-dose-only effect, or another doubt; inactive = no such curve, though single readings can be large or run the other way; note: potency is the fitted concentration of half-maximal effect
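Infectious HCVcc-Cre (~0.5 moi) was added to cells just after compound, with cells seeded 4 h earlier at 1,000 per well. Luciferase activity after 44 h culture reported infection; substrate was incubated 15 min at room temperature before reading.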
Vaccinia mCherry: inhibitors of vaccinia virus infection (mCherry reporter signal); Potency, µM (series often up to 36.5 µM), without a hit: at the top dose activity change, negative = inhibition, most hits filed as inhibitors; AID 720579; Vaccinia virus mCherry reporter infection, fluorescence; 310,000 compounds, 0.63% hits; calls by dose curve; tested in A549 cells; note: potency is the fitted concentration of half-maximal effect; nearly all actives have a fitted effect of over 35% in size
* marks the source's active call; other numbers are inactive results; i = inactive; ? = inconclusive; / = no result shown; + = active, no number. Rows were chosen to be rich in hits. Some 7.3% of all compounds tested hit in one or more screens of this group. % is set by controls: 0 for no effect and ±100 for the full control effect.

SMILES | Vaccinia Venus | HCMV inh | FMDV inh | HCV inhibitor | Vaccinia mCherry
Cc1ccc([N+](=O)[O-])c2cccnc12 | / | -4 | -6% | 9% | /
Cc1ccc2nc(CSc3nnc(-c4ccco4)n3-c3ccccc3)cc(=O)n2c1 | / | -105* | -2% | -1% | /
CCOc1cc(/C=C2\C(=O)N(Cc3ccc(C)cc3)C(C)=C2C(=O)OC)ccc1O | -19% | 23 | 35µM* | -1% | /
CCn1c(SCC(=O)Nc2cc(C(C)(C)C)nn2-c2ccccc2)nnc1-c1cccs1 | -16% | -25 | 0% | 16µM* | i
CCc1c(-c2ccccc2F)ncn1Cc1cccc(-c2ccccc2)c1 | ? | -71* | ? | / | ?
CCOC(=O)c1cc2c(C)n(-c3ccc(OCC)cc3)c(C)c2ccc1=O | -23% | ? | 40µM* | ? | ?
CCN1CCCC1CNC(=O)c1cnn(-c2nccc(-c3cc4ccccc4o3)n2)c1C (stereo unspecified) | -10% | / | 4% | / | -6%
CC(C)/C=C1\CCc2c([nH]c3ccccc23)C1=O | -3% | -70* | 25% | 3% | -10%
Nc1[nH]c(=S)nc2nnsc12 | -12% | / | / | / | -20%
COC(=O)/C=C1\OC(C)c2ccccc21 (stereo unspecified) | / | 84 | / | / | /
O=C(CCCc1nc(-c2ccccc2)no1)Nc1cccnc1 | -17% | -24 | 0% | -26% | -16%
CCN(CC)CCOC(=O)c1ccc(NC(=O)CSc2cc(=O)n(CC)c3ccccc23)cc1 | -6% | 62 | -17% | / | -11%
CCN(CC)c1ccc(/C=N/NC(=O)c2cccc(S(=O)(=O)N3CCOCC3)c2)c(O)c1 | ? | -75* | ? | ? | 1.8µM*
CC(C)c1c(C(=O)N/N=C/c2ccoc2)nnn1-c1nonc1N | / | -16 | 31% | -26% | /
CC(C)C[C@H](NC(=O)NCc1ccc(F)cc1)C(=O)O | -3% | 6 | 4% | 26% | i
Cc1ccc(OCCN2CCN(c3nc(NCc4ccco4)c4ccccc4n3)CC2)cc1 | ? | -22 | -10% | 11µM* | ?
CC(C)c1ccc(NC(=O)CCNS(=O)(=O)c2ccc3c(c2)oc(=O)n3C)cc1 | -2% | -14 | -2% | / | -6%
Cc1ccc(Cl)cc1-n1ncc2c(N3CCN(Cc4ccccc4)CC3)ncnc21 | -23% | -35 | 3.2µM* | / | ?
CC(Oc1ccccc1)C(=O)Nc1nc(-c2ccccn2)cs1 (stereo unspecified) | ? | ? | -21% | ? | 7.1µM*
O=C(NCc1cccnc1)c1cnn(-c2nccc(-c3cccs3)n2)c1C1CC1 | -12% | / | -18% | / | -27%
O=C(NCCc1csc(-c2ccccc2)n1)c1c(F)cccc1Cl | -5% | -70* | 13% | ? | -10%
COc1ccc(OC)c(CN2CCC3(CCC(CNC(=O)c4ccco4)O3)CC2)c1 (stereo unspecified) | -1% | / | -8% | / | -13%
CCCSc1cc(NCCOC(=O)CCC)c([N+](=O)[O-])c2nonc12 | -13% | ? | 0% | -4% | -23%
CC(=O)c1sc(NC(=O)CCS(=O)(=O)c2ccccc2)nc1C | / | 97 | 0% | 13µM* | /
CCOC1=C2CN(S(=O)(=O)c3ccc(C)cc3)[C@H](c3ccc(CC)cc3)C[C@@H]2N(S(=O)(=O)c2ccc(C)cc2)[C@H](c2ccccc2)C1 | -23% | -73* | -24% | / | 13%
SMILES | Vaccinia Venus | HCMV inh | FMDV inh | HCV inhibitor | Vaccinia mCherry
CC1CCN(S(=O)(=O)c2ccc3nc(Nc4ccc(C#N)cc4)ccc3c2)CC1 | -20% | ? | ? | / | ?
CC(NCc1ccccc1O)c1ccccc1 (stereo unspecified) | / | 14 | 11% | 8% | /
Cc1sc2ncnc(-n3nnc4ccccc43)c2c1C | / | ? | -8% | -5% | /
Cc1ccccc1C(=O)Nc1c(C)nc2ccccn2c1=O | -8% | -26 | -5% | / | -11%
COc1ccccc1NS(=O)(=O)c1ccc(C)c(NC(=O)c2ccc(S(=O)(=O)N3CCCCCC3)cc2)c1 | -26% | -69* | -25% | 7.9µM* | -30%
CCc1ccc(NS(=O)(=O)c2ccc3[nH]cc(C(=O)NCc4ccc(C)cc4)c(=O)c3c2)cc1 | -24% | -3 | 26% | / | -20%
COc1cccc(C(=O)N(Cc2ccc(N(C)C)cc2)Cc2ccco2)c1 | -7% | ? | -1% | / | -15%
COc1ccc(CNc2nc(N)nc3nc[nH]c23)cc1 | -17% | / | / | / | -12%
Cc1[nH]nc(-c2ccc(O)c(C)c2O)c1-c1cnn(-c2ccccc2)c1 | / | -27 | -2% | 4µM* | /
C=CC[C@@H](CC(=O)N(CCO)Cc1ccccc1)C(=O)NCCOC(=O)[C@@H](CC=C)Cc1ccc(F)cc1 | -19% | -16 | ? | ? | ?
CN(C)CCNc1ccc(-c2nn(C)c(=O)c3ccccc23)cc1[N+](=O)[O-] | -15% | 3 | 4% | ? | -13%
O=C(C[n+]1cc(Br)cc(Br)c1)c1ccc(Cl)cc1 | -2% | 71 | -3% | 32µM* | i
COc1ccc(Cl)cc1NC(=O)C(C)N(C)Cc1ccc(C(F)(F)F)cc1 (stereo unspecified) | -16% | -87* | ? | 14µM* | i
CCCCCCCCCCCCCCCCCCN(CCCCCCCCCCCCCCCCCC)c1ccc(C=O)cc1 | -10% | / | / | / | -14%
O=C(c1oc2ccccc2c1CSCc1ccccc1)N1CCN(c2ncccn2)CC1 | / | ? | ? | 11µM* | /
Cc1ccccc1CN1C(=O)c2ccccc2S(=O)(=O)c2ccc(C(=O)OCC3CCCO3)cc21 (stereo unspecified) | -11% | -4 | 4% | / | -14%
Cc1cc(C(=O)C(C)OC(=O)c2ccc(NC(=O)CC#N)cc2)c(C)n1-c1ccccc1 (stereo unspecified) | -19% | -63* | 16µM* | ? | ?
CN(Cc1ccccc1)C(=O)Cn1c(=O)c2cccn2c2ccc(F)cc21 | -13% | 76 | 2% | / | -17%
CC(=O)Nc1ccc(-c2csc(Nc3ccc(Cl)cn3)n2)cc1 | ? | -61* | 25µM* | ? | -30%
Cc1cc(N2CCOCC2)n2nc(C)c(-c3ccccc3)c2n1 | ? | 64 | ? | 11µM* | /
CCCOc1ccc(OCCCCNC(C)CC)cc1 (stereo unspecified) | -19% | 10 | -1% | ? | -17%
CCN(CC)CCCn1c2c(c(SCC(=O)Nc3ccc(C)c(F)c3)nc1=O)CCC2 | -12% | -17 | -3% | ? | -24%
O=C(c1c[nH]c2ccccc12)N1CCOCC1 | 1% | -21 | 9% | 2% | i
